High-throughput results from PubChem.
An excerpt weighted towards active compounds, which were near 1.8% of everything screened.
GSTO1 counter = GSTO1 inhibition, counter-screen for RBBP9 inhibitors; P78417; recombinant GSTO1, activity-based probe fluorescence polarization; inhibition, % at 5.96 µM; actives 1.1% (n = 300,000); AID 1974;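 active = inhibition above the campaign mean inhibition plus 3 SD, cut at about 35% in these data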;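 note: 0% = GSTO1-1 with DMSO and 100% = wells lacking GSTO1-1 enzyme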
PME-1 inh = PME-1 (human) inhibition; AID 2130; inhibition, % at 5.9 µM; actives 0.53% (n = 320,000); Q9Y570; recombinant PME-1, FP-Rh probe fluorescence polarization;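 active = inhibition above the campaign mean of all compounds plus 3 SD, cut at about 26% in these data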;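 note: competitive labeling of PME-1 active site by serine hydrolase directed probe; 0% = PME-1 with DMSO and 100% = wells lacking PME-1 enzyme; inhibitors block probe labeling so polarization falls and inhibition rises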
Fam108B counter = blocks mouse Fam108B hydrolase in RBBP9 counter-screen; recombinant Fam108B, FP-Rh probe fluorescence polarization; inhibition, % at 9.51 µM; actives 0.33% (n = 300,000); AID 1947;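 active = inhibition above the screen mean inhibition plus 3 SD, computed separately per campaign, cut at about 18% in these data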;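 note: inhibitors lower polarization as less probe binds the enzyme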
LYPLA2 inh = LYPLA2 (human) inhibition in PME1 counter-screen; recombinant LYPLA2, FP-Rh probe fluorescence polarization; inhibition, % at 5.9 µM; actives 0.38% (n = 320,000); AID 2177;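 active = inhibition above the screen-wide mean plus 3 SD, limit set per campaign, cut at about 26% in these data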;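 note: 0% = LYPLA2 with DMSO and 100% = wells lacking LYPLA2 enzyme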
LYPLA1 inh = counter-screen for PME1 inhibitors: inhibitors of human LYPLA1; recombinant LYPLA1, FP-Rh probe fluorescence polarization; inhibition, % at 5.9 µM; actives 0.16% (n = 320,000);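 active = inhibition above the mean of all tested compounds plus 3 SD, set per campaign, cut at about 14% in these data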;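 note: inhibitors block serine hydrolase probe labeling of LYPLA1 so polarization falls; 0% = enzyme with DMSO and 100% = wells lacking LYPLA1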
PAD4 inh = PAD4 (human) enzyme inhibition. Q9UM07. recombinant PAD4, RCA probe fluorescence polarization. inhibition, % at 6.36 µM. actives 0.41% (n = 330,000);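 active = percent inhibition above a cutoff equal to the mean of all tested compounds plus 3 SD, cut at about 15% in these data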;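 note: 0% = PAD4 with RCA probe and DMSO and 100% = probe without PAD4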
Target sequence (Q9UM07 whole entry, looked up): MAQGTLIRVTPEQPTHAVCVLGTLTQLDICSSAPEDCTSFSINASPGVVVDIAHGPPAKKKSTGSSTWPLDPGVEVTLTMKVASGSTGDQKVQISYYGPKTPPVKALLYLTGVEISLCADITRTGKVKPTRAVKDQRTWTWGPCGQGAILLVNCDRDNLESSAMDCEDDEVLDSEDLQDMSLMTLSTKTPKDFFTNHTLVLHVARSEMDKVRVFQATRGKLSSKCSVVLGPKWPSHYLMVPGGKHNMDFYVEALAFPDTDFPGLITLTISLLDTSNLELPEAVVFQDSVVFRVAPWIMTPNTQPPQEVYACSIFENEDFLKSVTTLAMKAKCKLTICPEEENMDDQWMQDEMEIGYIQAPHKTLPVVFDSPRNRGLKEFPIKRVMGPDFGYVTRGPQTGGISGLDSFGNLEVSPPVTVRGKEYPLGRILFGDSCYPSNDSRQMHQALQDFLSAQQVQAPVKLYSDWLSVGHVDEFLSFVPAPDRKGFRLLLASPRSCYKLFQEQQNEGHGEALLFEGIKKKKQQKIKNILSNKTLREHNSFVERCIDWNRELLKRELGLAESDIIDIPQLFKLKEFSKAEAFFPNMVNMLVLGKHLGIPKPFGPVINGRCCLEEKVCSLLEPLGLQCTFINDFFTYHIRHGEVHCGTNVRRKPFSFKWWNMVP
LYPLA2 confirm = LYPLA2 (human) inhibition, confirmation counter-screen; shares compounds with LYPLA2 inh; recombinant LYPLA2, FP-Rh probe fluorescence polarization; inhibition, % at 5.9 µM; actives 72% (n = 1,100); AID 2232;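 active = mean inhibition across replicates above the hit cutoff set in the primary screen, cut at about 26% in these data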;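 note: blocked labeling of the enzyme by serine hydrolase FP-Rh probe lowers polarization; 0% = enzyme with DMSO and 100% = wells lacking LYPLA2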
LYPLA2 gel ABPP = inhibitors of human LYPLA2 | rhLYPLA2 in mouse brain proteome, gel ABPP FP-Rh | shares compounds with LYPLA2 inh | inhibition, % at 20 µM | actives 30% (n = 150);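 active = inhibition of LYPLA2 enzyme probe labeling above about 50%, limit read from the data; inactive = inhibition below that limit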;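 note: loss of FP-Rh probe labeling of the LYPLA2 gel band measured as band density; 0% = DMSO only control band and 100% = blank gel background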
The depositor's hits bear a star; x = not tested or not shown.

SMILES	GSTO1 counter	PME-1 inh	Fam108B counter	LYPLA2 inh	LYPLA1 inh	PAD4 inh	LYPLA2 confirm	others
COc1ccc(-n2nc(C(=O)NCC(=O)NCc3cccc(F)c3)c3ccccc3c2=O)cc1Cl	0	-64	-22	-71	-30	2	x
O=C(CC1SC(N2CCCCC2)=NC1=O)Nc1ccc(C(=O)NCCc2ccc(F)cc2)cc1 (configuration not stated)	x	5	x	49*	2	0	39*
O=C(Cn1c(=O)cnc2ccccc21)N1CCN(S(=O)(=O)c2ccc(F)cc2)CC1	9	16	1	2	4	3	x
N#Cc1ccc(-c2ccc(OCC(=O)NCCc3ccccc3)cc2)cc1	-3	0	-3	35*	4	0	15
CC(=O)c1ccc(N2CCN(C(=O)/C=C/c3ccc4ccccc4n3)CC2)cc1	3	-1	1	33*	6	-4	39*
CC(C)CN(C(=O)COC(=O)CNC(=O)c1ccccc1)c1c(N)n(Cc2ccccc2)c(=O)[nH]c1=O	-3	-2	0	2	2	-5	x
Cc1cc(=O)oc2cc(Oc3ccc([N+](=O)[O-])cc3[N+](=O)[O-])ccc12	7	10	5	37*	6	7	41*
COC(=O)c1ccc(NC(=O)C(=O)N2CCN(C(=S)Nc3cccc(C)c3C)CC2)cc1	-5	-1	6	50*	0	0	42*
CC(C)CC(=O)Nc1ccc(C(=O)Cn2nc(C(=O)O)c3ccccc3c2=O)cc1	11	-10	-14	44*	0	-3	39*
O=C(c1ccc(N2CCN(C(=O)c3cccc(F)c3)CC2)cc1)c1cccc(F)c1	-2	5	3	43*	6	2	29*
COC(=O)CCC(=O)OC1(C)C(=O)C2=CN(Cc3ccc4c(c3)OCO4)C(c3ccc(OC)cc3)=CC2=C(Br)C1=O (configuration not stated)	31	0	2	0	1	-23	x
Cc1ccc(Oc2ccc3c(c2)C(=O)N(c2ccc(S(=O)(=O)Nc4nccs4)cc2)C3=O)cc1	-5	5	3	63*	-5	-3	54*	LYPLA2 gel ABPP=53*
O=C(CCn1c(=O)[nH]c2ccsc2c1=O)N1CCN(c2cccc(Cl)c2)CC1	12	4	3	9	4	3	x
COc1ccc(N2CCN(C(c3cccs3)C(C)NC(=O)C(=O)N3CCCC3)CC2)cc1 (configuration not stated)	6	-13	4	1	4	0	x
O=C(O)c1ccc2c(c1Nc1ccccc1)C(=O)c1ccccc1C2=O	9	5	11	-2	1	-4	x
CCCCCN1CC(=O)N2Cc3[nH]c4ccccc4c3C[C@H]2C1=O	-1	-2	-5	56*	-1	-3	56*	LYPLA2 gel ABPP=38
c1coc(C2=NCCc3ccccc32)c1	6	-5	-4	7	1	-4	x
COC(=O)C1CCN(C(=O)CN2C(=O)NC(CC(C)C)C2=O)CC1 (configuration not stated)	x	x	x	x	x	-4	x
O=[N+]([O-])c1ccc(Oc2cccc(C(F)(F)F)c2)nc1	8	-3	3	41*	1	2	75*	LYPLA2 gel ABPP=47
CC(C)c1ccc(NC2=NCC(=O)N2Cc2cccs2)cc1	-2	-1	0	34*	-2	0	26*
COc1cccc(NC(=O)CN2C(=O)CSc3ccc(S(=O)(=O)N4CCOCC4)cc32)c1	3	3	-2	49*	0	-1	45*
C/C(=N/NC(=O)CN1CCN(Cc2ccccc2)CC1)c1ccc([N+](=O)[O-])cc1	4	0	0	-3	-3	5	x
O=C1C2CCCN2C(=O)N1CCCCN1CCN(c2cccc(Cl)c2)CC1 (configuration not stated)	0	-2	1	39*	1	-1	36*
COc1cccc(NC(=O)COC(=O)c2c(C)nn(-c3ccccc3)c2C)c1	x	-11	x	49*	-5	0	42*
COc1cc(-c2c(C#N)c(N)nc(SCc3ccncc3)c2C#N)cc(OC)c1OC	-21	5	-3	35*	3	4	29*
SMILES	GSTO1 counter	PME-1 inh	Fam108B counter	LYPLA2 inh	LYPLA1 inh	PAD4 inh	LYPLA2 confirm	others
CN(C)C(CNc1ncnc2sc3c(c12)CCCC3)c1ccco1 (configuration not stated)	-10	-2	-4	2	-4	-4	x
CN1CCN(CCCNC(=S)Nc2ccc(F)c(Cl)c2)CC1	11	1	1	-1	-2	1	x
O=C(Cc1cc(=O)[nH][nH]1)N/N=C/c1ccccc1Cl	33	-4	1	-8	-2	-13	x
Cn1c(=O)cc(OCC(=O)N2CCN(c3cccc(C(F)(F)F)c3)CC2)c2ccccc21	-3	-1	-5	33*	3	0	62*	LYPLA2 gel ABPP=15
O=C(c1ccncc1)c1ccc(N2CCN(C3CC(=O)N(Cc4ccccc4)C3=O)CC2)cc1 (configuration not stated)	8	-7	1	28*	6	-1	23
O=C1N[C@H](C(=O)O)CS1	3	4	1	1	0	-1	x
CN(C(=O)c1ccc(NC(=O)Cc2ccc(NC(=O)C3CCCN(C(=O)c4ccccc4)C3)cc2)cc1)C1CC1 (configuration not stated)	x	1	x	63*	3	7	60*	LYPLA2 gel ABPP=34
Nc1nnc(SCC(=O)OCC(=O)Nc2ccccc2)s1	0	0	-2	7	-4	-3	x
CCOC(=O)COc1ccccc1C(=O)c1cnn(-c2ccccc2)c1	13	-5	4	0	-2	5	x
CC(C)CCn1c(=O)c2sccc2n2c(CCCC(=O)N3CCC(N4CCCCC4)CC3)nnc12	-1	7	-1	28*	6	3	3
CC(=O)Nc1c(S(=O)(=O)c2ccccc2)c2nc3ccccc3nc2n1Cc1ccccc1	1	1	5	-4	-2	1	x
CC(C)(C)NC(=O)C(c1ccc(F)cc1)N(Cc1ccco1)C(=O)CCC(=O)Nc1nccs1 (configuration not stated)	8	11	1	8	1	0	x
CN(Cc1ccccc1)C(=O)c1ccc(NC(=O)C2=CSCCO2)cc1	-1	0	-1	2	0	-4	x
Cc1cccc(NC(=O)Cn2c([N+](=O)[O-])cnc2C)c1C	8	3	-5	31*	7	1	32*
